The supplement of paper PMC10503962

test system: Trichuris muris adult worms; assay: mean motility score (Paragon pixel variance) of adult worms (arbitrary units); higher = more motile worms, i.e. less anthelmintic effect; extreme values may be limits of the assay; settings: 100 µM; 24 h
Protocol: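 Primary ex vivo screen of 409 approved drugs against adult Trichuris muris worms: one worm per well in RPMI-1640 with penicillin/streptomycin, 100 µM drug in 1% DMSO, 37 °C, 5% CO2 for 24 h. Motility was recorded with INVAPP (200-frame movies) and scored with the Paragon pixel-variance algorithm. Values are means of triplicate wells run on three occasions; levamisole was the positive control and DMSO the negative control.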

SMILES | mean motility score
COc1cc2c(c(OC)c1OC)-c1ccc(OC)c(=O)cc1[C@@H](NC(C)=O)CC2 [colchicine] | 1420
CCOP(=O)(OCC)Oc1ccc([N+](=O)[O-])cc1 [paraoxon] | 0
Cl.O=C(CCCN1CCC(n2c(=O)[nH]c3ccccc32)CC1)c1ccc(F)cc1 [benperidol hydrochloride] | 3960
CN(C)C(=O)Oc1ccc[n+](C)c1.[I-] [pyridostigmine iodide] | 2610
O=C1CC[C@@]2(O)[C@H]3Cc4ccc(O)c5c4[C@@]2(CCN3CC2CC2)[C@H]1O5 [naltrexone] | 3530
CC(C)C[C@H]1C(=O)N2CCC[C@H]2[C@]2(O)O[C@](NC(=O)C3C=C4c5cccc6[nH]c(Br)c(c56)C[C@H]4N(C)C3)(C(C)C)C(=O)N12.CS(=O)(=O)O (some centres undefined) [bromocriptine methanesulfonate] | 2300
C#C[C@]1(O)CC[C@H]2[C@@H]3CCC4=CC(=O)CC[C@]4(C)[C@H]3CC[C@@]21C [ethisterone] | 1590
CCCN1C[C@H](CSC)C[C@@H]2c3cccc4[nH]cc(c34)C[C@H]21.CS(=O)(=O)O [pergolide mesylate] | 3150
[O-][n+]1ccccc1S [pyrithione] | 3120
CC(C)N(CCC(C(N)=O)(c1ccccc1)c1ccccn1)C(C)C (centres undefined) [disopyramide] | 1630
CN(C)C(=O)Oc1cccc([N+](C)(C)C)c1.COS(=O)(=O)[O-] [neostigmine methylsulfate] | 1600
CC[C@H]1[C@H]2CC3[C@@H]4N(C)c5ccccc5[C@]45C[C@H]([C@@H]2C5O)N3[C@@H]1O (some centres undefined) [ajmaline] | 1790
C[C@H](N)[C@H](O)c1ccc(O)c(O)c1 [levonordefrin] | 2110
COc1cc([C@@H]2c3cc4c(cc3[C@H](O)[C@H]3COC(=O)[C@H]23)OCO4)cc(OC)c1OC [podofilox] | 3650
CNC(=O)Oc1ccc2c(c1)[C@]1(C)CCN(C)[C@@H]1N2C [physostigmine] | 3170
CN(C)C(=O)Oc1cc(OC(=O)N(C)C)cc(C(O)CNC(C)(C)C)c1.Cl (centres undefined) [bambuterol hydrochloride] | 1410
CC[C@@H](CO)NC(=O)[C@@H]1C=C2c3cccc4[nH]cc(c34)C[C@H]2N(C)C1.O=C(O)/C=C\C(=O)O [methylergonovine maleate] | 2650
C#CCN(C)[C@H](C)Cc1ccccc1.Cl [selegiline hydrochloride] | 2950
C=CCN1CC[C@]23c4c5ccc(O)c4O[C@H]2C(=O)CC[C@@]3(O)[C@H]1C5.Cl [naloxone hydrochloride] | 3870
COc1ccc(CCN2CCC(Nc3nc4ccccc4n3Cc3ccc(F)cc3)CC2)cc1 [astemizole] | 0
N[C@@H](Cc1cc(Br)c(O)c(Br)c1)C(=O)O [3,5 dibromotyrosine] | 3040
CN1C[C@H](C(=O)N[C@]2(C)O[C@@]3(O)[C@@H]4CCCN4C(=O)[C@H](Cc4ccccc4)N3C2=O)CC2c3cccc4[nH]cc(c34)C[C@H]21.CS(=O)(=O)O (some centres undefined) [dihydroergotamine methanesulfonate] | 1730
C[N+](C)(C)CCCCCCCCCC[N+](C)(C)C.[Br-].[Br-] [decamethonium bromide] | 2280
COc1ccc(C(CN(C)C)C2(O)CCCCC2)cc1.Cl (centres undefined) [venlafaxine hydrochloride] | 1570
